From PubChem BioAssay (NCI)
Compounds without any hit were thinned out: in the full panel of roughly 79,000, 15% have a hit. Activity calls are given as the source filed them. Cut-off read from the data, not from the text of the source: active = growth inhibition above about 70%; inactive = the rest.

Test: NCI Yeast Anticancer Drug Screen. Data for the sgs1 mgt1 strain (AID 161);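 note: 0% = growth of cultures given vehicle only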
Conditions: S. cerevisiae sgs1 mgt1 strain, at 50.0 µM, hits give high values
Summary of the method: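 This yeast growth screen uses a strain with defined DNA-repair lesions; compound-treated growth is compared with vehicle-treated growth.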

SMILES	growth inhibition
CN(C)CCC(=O)Cc1ccccc1	-4.55% (inactive)
O=S(=O)(O)c1cccc2cccc(Nc3ccccc3)c12	8.85% (inactive)
O=C(CC1Sc2ccccc2NC1=O)Nc1cc(Cl)ccc1Cl (configuration not stated)	-4.55% (inactive)
Nc1ccc(N=Nc2ccncc2)c2ccccc12	4.1% (inactive)
Cc1ccc2occ(/C=N/NC(N)=S)c(=O)c2c1	12.3% (inactive)
CC1=CC(C)S(=O)(=O)C1 (configuration not stated)	-89.1% (inactive)
O=S(=O)(O)c1ccc2c(N=Nc3cccc4ccccc34)c(O)c(S(=O)(=O)O)cc2c1	-21.3% (inactive)
C/C(C#N)=C1/Nc2ccccc2NC1=O	-24.6% (inactive)
OC(CCN1CCC2CCC(C2)C1)(c1ccccc1)c1ccc(Cl)cc1 (configuration not stated)	14% (inactive)
c1ccc2c(c1)CCc1cc3cc4c(nc3nc1-2)-c1ccccc1CC4	-14.1% (inactive)
COc1ccc(C2C(=O)C(Cl)N2Nc2nc(C)cc(=O)[nH]2)cc1OC (configuration not stated)	4.2% (inactive)
O=C(OC(c1ccccc1)c1ccccc1)c1ccccc1C(=O)c1ccccc1	-21% (inactive)
NCS(=O)(=O)O	-18.9% (inactive)
COc1ccc2nc(NCCNCCO)cc(NCCNCCO)c2c1	1.2% (inactive)
COc1cc(C(c2c(O)c3ccccc3oc2=O)N2CCCC2)cc(OC)c1OC (configuration not stated)	7.05% (inactive)
CCCCCCCCCCCCOc1ccc2ccccc2c1	0.85% (inactive)
CSC12CC3C(=O)C=C[C@@H](O)[C@@H]3N1C(=O)C1(SC)CC3C(=O)C=C[C@@H](O)[C@@H]3N1C2=O (some centres not stated)	85.1% (active)
